# Source: PubChem (National Center for Advancing Translational Sciences (NCATS))
# IP6K1 inhibitor = inhibitors of human IP6K1; Q92551; IP6K1 kinase, ADP-Glo luminescence, 2 h; hits give low values; activity change, % (series mostly up to about 58 µM); hit rate 0.81% among 140,000; AID 1645851; in the data active means activity change below about -25%; further: on the % scale 0 is the no-effect control and ±100 the full control effect
#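 ADP-Glo luminescence measures ADP made by human IP6K1 during a 2 h RT reaction with ATP/IP6 (mix at 1.3 mM/130 uM); top library doses 57.5 and 19.1 uM final.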
# SNCA viab count = reduces viability of HEK-293 SNCA reporter cells; Potency, µM (series often up to 57.1 µM), without a hit: at the highest dose activity change, negative = cytotoxicity, actives largely listed as cytotoxic; HEK-293-SNCA-luc viability, GF-AFC fluorescence, 24 h; hit rate 0.12% among 150,000; AID 1671193;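 further: potency means the concentration at half of the fitted maximal effect; 0% = DMSO-treated cells and -100% = medium-only wells without cells; nearly all actives have a fitted effect of over 30% in size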
#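 Cytotoxicity counterscreen: after 24 h compound treatment of genome-edited SNCA-luciferase HEK-293 cells, live-cell protease substrate GF-AFC read by fluorescence after 30 min; activity scaled between DMSO (0%) and medium-only (-100%), curves Hill-fitted.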
# SNCA expr inhib = reduces expression of the alpha-synuclein gene | hit rate 0.17% among 140,000 | Potency, µM (top dose mostly 57.2 µM), for the others: at the top dose activity change, negative = inhibition, hits mostly inhibitors | HEK-293 SNCA-luciferase knock-in, luminescence, 24 h;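 further: potency means the concentration at half of the fitted maximal effect; plate controls were DMSO cells for no effect and cell-free wells for full effect; nearly all actives have a fitted effect of over 45% in size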
# KDM5B inhibitor = KDM5B demethylase inhibition; KDM5B demethylase, FDH-coupled NADH fluorescence (FDH is formaldehyde dehydrogenase); Potency, µM (doses to about 57.7 µM), actives largely listed as inhibitors; hit rate 2.6% among 220,000; AID 1347165; further: potency means the concentration at half of the fitted maximal effect; 0% is about no effect; nearly all actives have a fitted effect of over 70% in size
# Target sequence (Q9UGL1 whole entry, looked up): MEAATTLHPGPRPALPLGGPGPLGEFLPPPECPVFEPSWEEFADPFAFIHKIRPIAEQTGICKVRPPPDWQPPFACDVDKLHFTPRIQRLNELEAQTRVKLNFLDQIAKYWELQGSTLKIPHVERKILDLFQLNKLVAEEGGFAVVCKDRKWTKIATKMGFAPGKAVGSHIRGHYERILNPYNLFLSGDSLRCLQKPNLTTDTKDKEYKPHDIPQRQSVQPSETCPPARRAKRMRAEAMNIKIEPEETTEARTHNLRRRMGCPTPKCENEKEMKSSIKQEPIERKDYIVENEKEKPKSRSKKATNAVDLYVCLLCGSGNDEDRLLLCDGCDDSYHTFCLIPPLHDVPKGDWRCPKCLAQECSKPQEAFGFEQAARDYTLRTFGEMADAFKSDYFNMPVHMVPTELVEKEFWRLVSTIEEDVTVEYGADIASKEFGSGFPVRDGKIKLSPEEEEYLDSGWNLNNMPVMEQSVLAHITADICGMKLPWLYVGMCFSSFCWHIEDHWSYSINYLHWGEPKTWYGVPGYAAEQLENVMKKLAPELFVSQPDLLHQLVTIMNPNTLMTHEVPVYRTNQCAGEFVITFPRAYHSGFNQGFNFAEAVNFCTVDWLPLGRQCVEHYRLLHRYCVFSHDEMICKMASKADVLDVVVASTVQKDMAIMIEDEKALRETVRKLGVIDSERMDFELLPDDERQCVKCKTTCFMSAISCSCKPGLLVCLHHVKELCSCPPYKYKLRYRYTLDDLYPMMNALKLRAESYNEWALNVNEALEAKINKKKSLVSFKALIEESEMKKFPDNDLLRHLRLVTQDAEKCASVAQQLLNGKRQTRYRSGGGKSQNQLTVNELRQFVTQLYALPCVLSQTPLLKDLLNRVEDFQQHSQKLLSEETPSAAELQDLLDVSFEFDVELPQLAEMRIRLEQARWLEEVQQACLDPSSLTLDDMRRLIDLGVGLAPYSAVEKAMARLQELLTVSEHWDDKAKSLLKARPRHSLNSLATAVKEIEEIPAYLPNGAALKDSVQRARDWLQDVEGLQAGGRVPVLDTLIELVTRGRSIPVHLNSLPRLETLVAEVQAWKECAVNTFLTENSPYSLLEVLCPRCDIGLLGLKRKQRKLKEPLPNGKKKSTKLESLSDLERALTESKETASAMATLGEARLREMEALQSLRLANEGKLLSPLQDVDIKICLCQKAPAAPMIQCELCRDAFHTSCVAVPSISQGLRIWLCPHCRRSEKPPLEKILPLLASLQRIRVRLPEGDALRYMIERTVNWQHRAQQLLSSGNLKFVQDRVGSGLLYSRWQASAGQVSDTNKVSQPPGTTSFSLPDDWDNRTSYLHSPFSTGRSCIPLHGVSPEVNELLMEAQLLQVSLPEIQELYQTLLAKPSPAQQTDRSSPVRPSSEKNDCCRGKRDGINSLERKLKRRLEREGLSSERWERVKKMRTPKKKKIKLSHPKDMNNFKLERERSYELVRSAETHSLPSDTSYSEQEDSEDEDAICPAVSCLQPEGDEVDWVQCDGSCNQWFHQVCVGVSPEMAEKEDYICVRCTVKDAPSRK
#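 Measured: NADH fluorescence change, 30 min, RT. System: KDM5BΔAP 200 nM final, H3K4me3 peptide, α-KG, Fe(II), ascorbate, NAD⁺ plus FDH, pH 7.5 HEPES. Compounds: titrated, 10 min pre-incubation with enzyme.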
# IP6K1 conf = confirmation of human IP6K1 inhibitors. hit rate 13% among 1,200. recombinant IP6K1 kinase, ADP-Glo luminescence, 2 h. Potency, µM (series often up to 49 µM), without a hit: at the top dose activity change, negative = inhibition, hits mostly inhibitors. shares compounds with IP6K1 inhibitor; further: potency means the concentration at half of the fitted maximal effect; on the % scale 0 is the no-effect control and ±100 the full control effect; nearly all actives have a fitted effect of over 65% in size
# * hit, by the source's call; i = inactive; ? = inconclusive; . = not tested or not shown; [ ] = another dose, or the depositor's remark. Compounds with a hit are over-represented: about 3% of the library has one in this group of screens. Unless noted, the call rests on the fitted dose curve; in most records, active means well fitted curve in the direction sought with a large enough effect; inconclusive means small, poorly fitted or top-dose-only effect, or another doubt; inactive means no such curve, though single readings can be large; an effect the other way counts as inactive or inconclusive.
SMILES,IP6K1 inhibitor,SNCA viab count,SNCA expr inhib,KDM5B inhibitor,IP6K1 conf
CC(C)OC(=O)N(C)Cc1cccc(N2CCN(S(=O)(=O)c3c(Cl)cccc3Cl)CC2)c1F,-1,.,.,.,.
O=C(NC1CCN(c2cc(-c3cccs3)[nH]n2)C1)c1ccncc1 (stereo unspecified),-3,-12%,0%,?,.
COc1cccc(-c2cn3cc(C(=O)NCC(C)C)nc3s2)c1,-7,-26%[87.6 µM],-3%[87.6 µM],.,.
CCOc1ccc(C(=O)NC(C)C(=O)N2CCN(c3ccccn3)CC2)cc1 (stereo unspecified),2,6%,4%,?,.
Cc1nc2cnccn2c1C(=O)NCc1cccc(F)c1,-4,.,.,.,.
O=C(Nc1cccc(C(F)(F)F)c1)Nc1cccs1,-33*,-25%,-6%,?,?
O=C(NCCc1ccc(F)cc1)c1ccc2nnc(-c3cc(F)ccc3F)n2c1,14,-11%,?,.,.
Nc1nc(Nc2ccc(S(N)(=O)=O)cc2)nn1C(=O)c1c(F)cccc1F,-35*,?,?,.,?
COc1ccc(-c2cc3nc4c(c(=O)n3[nH]2)CN(S(=O)(=O)c2cccs2)CC4)cc1,0,-1%,?,?,.
O=C(NCc1nc(-c2cccc(F)c2)c(-c2ccccn2)[nH]1)[C@@H]1C[C@@H](O)CN1,-30*,-3%,2%,i,-7%
O=C(Cc1c[nH]c2ncc(-c3ccc(F)c(Cl)c3)cc12)NCc1cccnc1,-26*,-18%[87.6 µM],-19%[87.6 µM],32µM*,?
CCCCCn1c(COc2ccccc2Cl)n[nH]c1=S,.,.,.,i,.
COc1ccc(F)cc1-c1ccc(CN2CCCCC2C(=O)NCCc2ccccn2)cc1 (stereo unspecified),3,.,.,.,.
OC1CC(c2cc(NCCCn3ccc4ccccc43)ncn2)C1 (stereo unspecified),-34*,-5%,10%,i,-3%
Cc1nn(-c2ccccc2)c2c1C(C)N(C1CCN(C(=O)Cc3ccc(F)cc3)C1)C2=O (stereo unspecified),0,.,.,.,.
O=C(NCc1ccco1)c1ccc2c(c1)N(Cc1ccc(Cl)cc1)C(=O)c1ccccc1S2,-26*,-22%,-20%,?,?
CNC(=O)c1cc(C2CC2)nc2onc(C3CCN(C(=O)c4cccc(Cl)c4)C3)c12 (stereo unspecified),-11,.,.,.,.
CCc1noc(-c2ccn3c(CNC(=O)C4CCC4)nnc3c2)n1,8,-1%,14%,i,.
COc1ccccc1Cn1c(=O)c(C(=O)NCCc2ccc(F)cc2)nc2cccnc21,3,-7%,-18%,.,.
Cc1ccc(C(C(=O)N2CCC(Cc3noc(C)n3)CC2)N(C)C)cc1 (stereo unspecified),-27*,0%,19%,i,3%
COc1ccc(-c2cc3c(=O)n(CCNC(=O)c4ccc(C)s4)ccn3n2)cc1,6,-4%,55%,i,.
CCCc1nnc(C[C@@H]2C[C@@H](C(C)C)[C@H](CNc3cccnc3)C=C2C)o1,-25*,2%[87.6 µM],5%[87.6 µM],10µM*,-5%
CN1CCN(c2cc(=O)c3ccnc(N4CCN(c5ccccn5)CC4)c3o2)CC1,-26*,-2%[87.6 µM],-12%[87.6 µM],i,-27%
Cc1ccc(C(=O)N2CCC3(CC2)CC(N(Cc2ccc(F)cc2)C2CC2)CCO3)cn1 (stereo unspecified),-26*,-3%,2%,i,4%
c1ccc(-c2nc3ccncc3[nH]2)cc1,0,4%[87.6 µM],39%[87.6 µM],?,.
SMILES,IP6K1 inhibitor,SNCA viab count,SNCA expr inhib,KDM5B inhibitor,IP6K1 conf
CC1CN(c2ccc(Cl)cc2)C(=O)CN1C(=O)CCn1cccc1 (stereo unspecified),-33*,15%,4%,?,-15%
Cc1cc(C)cc(-c2ccc(CN3CCCC3C(=O)NCc3ccc4c(c3)OCO4)cc2)c1 (stereo unspecified),-8,2%,-16%,.,.
COc1ccc(CCNC(=O)c2nc3cccnc3n(CC(C)C)c2=O)cc1,16,-13%,-18%,.,.
Cn1ncc2c(C(=O)NCCc3ccccc3F)cc(-c3ccc(F)cc3)nc21,4,-19%,-23%,.,.
Cn1ncc2c(C(=O)NC3CCCC3)cc(-c3ccccc3C(F)(F)F)nc21,-5,.,.,.,.
O=C(O)c1cc(O)c2cccc(O)c2c1O[C@@H]1O[C@H](CO)[C@@H](O)[C@H](O)[C@H]1O,-37*,-4%,.,.,?
COc1cc(OC)c(-c2nc3ccc(-c4ccc(OC)c(OC)c4OC)cc3o2)cc1OC,-12,0%,8%,i,.
COc1cccc(CNC(=O)c2ccc3oc(-c4cccnc4)nc3c2)c1,12,9%,31%,.,.
COc1ccccc1CC(=O)N1CC[C@@H](NC(=O)c2cnccn2)[C@H](O)C1,-31*,-1%,12%,?,6%
Cc1ccc(Nc2ccnc(N3CCCC(C(=O)NCc4cccc(F)c4)C3)n2)cc1 (stereo unspecified),-13,-2%[12.5 µM],-16%,.,.
O=C(O)c1cccc(NC(=O)c2cccc(S(=O)(=O)Nc3cccc(C(=O)O)c3)c2)c1,-28*,3%,23%,?,?
c1cc(NCCc2c[nH]c3ccccc23)cc(Nc2ccncc2)c1,-34*,?,.,.,-5%
O=C(NCCc1ccccc1)C1CCCN(Cc2cccc(-c3ccc(F)cc3F)c2)C1 (stereo unspecified),5,-5%,-19%,.,.
Cn1nc(C(=O)N2CCC[C@H](n3c(=O)n(CC4CC4)c4cccnc43)C2)c2ccccc21,-16,?,?,.,.
CCOC(=O)[C@@H]1CN(C(=O)c2cc3ccccc3s2)[C@H]2c3cccc(F)c3O[C@@H]12,6,.,.,.,.
COCc1ccc2c(c1)c(OC(C)(C)C(=O)NC1CCOCC1)nn2Cc1cccnc1,5,7%[87.6 µM],2%[87.6 µM],i,.
O=C(C1CCCN(C2CCN(c3ncnc4sccc34)CC2)C1)N1CCCC1 (stereo unspecified),-28*,-3%,?,?,-13%
O=C(Nc1ccccc1Cl)c1cc(S(=O)(=O)N2CCC3(CC2)OCCO3)ccc1F,-35*,5%,-3%,i,?
COc1ccc(C2=NS(=O)(=O)N(C)C(C(=O)NCc3ccccc3)=C2)cc1OC,-26*,4%,38%,i,-12%
O=C(Nc1ccc(Cl)cc1)c1cc(-c2ccc[nH]2)n[nH]1,16,0%,49%,i,0%
Cc1c(Cl)cccc1-n1ncc(C(=O)Nc2ccc(Br)cc2F)c1C1CCNCC1,-26*,9%,-22%,?,?
N#C/C(=C\c1cc(Br)c(O)c(Br)c1)c1nc2ccccc2c(=O)[nH]1,-29*,-3%,-27%,?,1.8µM*
CN1CCC2(C1)CN(Cc1ccccc1)c1ccc(C(=O)NC3CCC3)cc12 (stereo unspecified),0,-5%[87.6 µM],9%[87.6 µM],?,.
